Six compounds from PubChem BioAssay can be followed below.

Assay [1] can be described thus: compounds binding Alexa647 anti-His antibody – biochemical, small-molecule microarray, 635 nm fluorescence, artefact control for SMM control protein annotation, primary screen (AID 1128).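 Also: score merges feature fluorescence with signal-to-noise for each printed compound spot.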 The following applies: higher = more signal.
Assay [2] deals with Human papillomavirus type 1a E7 protein (residues 1-88). Kind of assay: HPV1a E7 small-molecule binders, primary screen, biochemical, small-molecule microarray, residues 1-88, 635 nm (AID 1129). To be noted: small-molecule microarray binding, fluorescence 635 nm; higher = more signal.
Assay [3] concerns the target Focal adhesion kinase 1 (Homo sapiens) (UniProt Q05397). As to the kind of experiment: PTK2 protein binding on printed compound slides – biochemical, small-molecule microarray, 635/667 nm fluorescence, BSA, DTT, primary screen (AID 1130).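 Also: composite of spot emission at 667 nm and signal to noise over triplicate slides.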 To be noted: 635 nm fluorescence, higher = more signal.
Assay [4] concerns Fibrinogen (Alexa647-labelled). Kind of assay: Alexa647-fibrinogen binding to printed small molecules – biochemical, small-molecule microarray, 635/667 nm fluorescence, artefact control for SMM control-protein annotation, profiling panel (AID 1131).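 Also: z-score merges 667 nm fluorescence with per-spot signal-to-noise over triplicate slides.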 To be noted: fibrinogen-A647 binding fluorescence, higher = more signal.
The target of assay [5] is Follistatin (Homo sapiens) (UniProt P19883). Kind of assay: FST protein binding to printed compounds – biochemical, small-molecule microarray, 635/667 nm fluorescence, primary screen (AID 1132). The following applies: 635 nm fluorescence, higher = more signal.
Sequence of Follistatin (Homo sapiens) (P19883 whole entry, looked up): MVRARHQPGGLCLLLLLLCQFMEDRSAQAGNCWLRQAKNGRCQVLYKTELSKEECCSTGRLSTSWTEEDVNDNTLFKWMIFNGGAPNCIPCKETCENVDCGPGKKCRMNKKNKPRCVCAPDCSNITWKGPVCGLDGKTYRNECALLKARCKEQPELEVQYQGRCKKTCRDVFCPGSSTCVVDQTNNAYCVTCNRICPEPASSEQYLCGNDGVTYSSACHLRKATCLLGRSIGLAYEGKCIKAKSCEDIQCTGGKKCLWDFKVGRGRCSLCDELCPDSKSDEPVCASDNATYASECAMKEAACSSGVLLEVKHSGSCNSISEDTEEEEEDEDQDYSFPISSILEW
Assay [6] addresses Fibroblast growth factor 2 (Homo sapiens) (UniProt P09038). Kind of assay: basic fibroblast growth factor binding to printed compounds – biochemical, small-molecule microarray, 635/667 nm fluorescence, primary screen (AID 1133). To be noted: FGF2, fluorescence 635/667, higher = more signal.
A short description of assay [7]: JC-1 mitochondrial potential readout, lung cancer cells – cell-based, A549, JC-1 fluorescence, basal, 24 h, 100 nL, profiling panel (AID 1138).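 Also: A549 lung adenocarcinoma cells under basal conditions with no added stimulus; test concentration not given here.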 The following applies: higher = more signal.
For assay [8], the system named is Lefty1. As to the kind of experiment: Lefty1 protein binding to printed compounds – biochemical, small-molecule microarray, 635/667 nm fluorescence, primary screen (AID 1139). The following applies: fluorescence 635/667, higher = more signal.
The subject of assay [9] is wheat germ agglutinin (Triticum aestivum), Alexa647-labelled. As to the kind of experiment: Alexa647-WGA lectin binding to printed small molecules – biochemical, small-molecule microarray, 635/667 nm fluorescence, artefact control for SMM control-protein annotation, profiling panel (AID 1140).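 Also: score merges 667 nm feature emission with signal to noise over triplicate slides.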 To be noted: WGA-A647 binding, 635 nm fluorescence, higher = more signal.
In assay [10] the target is Luciferin 4-monooxygenase (Photinus pyralis) (UniProt P08659). Kind of assay: inhibition of purified Photinus pyralis luciferase – biochemical, luminescence, purified enzyme, 2006 set, primary screen (AID 1141).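 Also: cell-free assay with purified firefly luciferase at 100 ng per well in PBS; test concentration not given here.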 The following applies: purified firefly luciferase, SteadyGlo luminescence, 30 min; higher = more signal, called active from +8 up or from −8 down.
Sequence of Luciferin 4-monooxygenase (Photinus pyralis) (P08659 whole entry, looked up): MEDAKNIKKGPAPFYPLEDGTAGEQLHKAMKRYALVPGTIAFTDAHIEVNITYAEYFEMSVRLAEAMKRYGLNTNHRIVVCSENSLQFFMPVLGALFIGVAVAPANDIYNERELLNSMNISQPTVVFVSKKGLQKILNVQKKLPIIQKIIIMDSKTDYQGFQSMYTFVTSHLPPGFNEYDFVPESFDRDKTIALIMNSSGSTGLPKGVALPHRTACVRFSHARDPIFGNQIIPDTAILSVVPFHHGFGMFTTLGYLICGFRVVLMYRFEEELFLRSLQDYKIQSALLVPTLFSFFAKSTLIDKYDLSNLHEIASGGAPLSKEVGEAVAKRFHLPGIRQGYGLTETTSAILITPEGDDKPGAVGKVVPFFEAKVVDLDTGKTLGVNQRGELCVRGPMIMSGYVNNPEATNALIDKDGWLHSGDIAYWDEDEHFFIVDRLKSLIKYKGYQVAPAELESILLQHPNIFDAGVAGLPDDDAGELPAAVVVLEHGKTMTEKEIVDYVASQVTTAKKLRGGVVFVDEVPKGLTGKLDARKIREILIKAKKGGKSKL
Assay [11] relates to Wnt5a (protein binding on small-molecule microarray). Kind of assay: small molecules binding Wnt5a protein – biophysical, small-molecule microarray, 635/667 nm fluorescence, primary screen (AID 1142).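 Also: fluorescence read at 667 nm with signal to noise per printed feature.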 The following applies: 635 nm fluorescence, higher = more signal.
Assay [12] is described as follows: ATP-based viability of Huh7 replicon cells – cell-based, CellTiter-Glo luminescence, basal, 48 h, cytotoxicity control for HCV replication inhibitor project, primary screen (AID 1143).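 Also: Huh7 hepatoma cells carrying a hepatitis C replication reporter with no stimulus; test concentration not given here.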 The following applies: higher = more signal, called active from +8 up or from −8 down.
Assay [13] can be described thus: Pseudomonas biofilm growth suppression – PAO1 strain, BacTiter-Glo luminescence, LB-PBS, primary screen (AID 1144). To be noted: P. aeruginosa PAO1 biofilm, 12 h, higher = more signal.
A short description of assay [14]: basal CRE-LacZ reporter activity in PC12 – cell-based, unstimulated, primary screen (AID 1145). To be noted: no forskolin, luminescence, 4.5 h, higher = more signal, called active from +8 up or from −8 down.
The nature of assay [15]: forskolin-driven CRE-LacZ activity in PC12 – cell-based, CRE-LacZ reporter, forskolin-stimulated, primary screen (AID 1146).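 Also: PC12 cells with 6xCRE LacZ reporter stimulated by forskolin 10 µM; beta-galactosidase reporter signal reflecting CREB driven transcription.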 The following applies: luminescence, 4.5 h, higher = more signal, called active from +8 up or from −8 down.
Assay [16] concerns the target Streptavidin (Streptomyces avidinii) (UniProt P22629). As to the kind of experiment: compounds binding control protein streptavidin – biophysical, small-molecule microarray, 635/667 nm fluorescence, artefact control for SMM compound annotation, primary screen (AID 1147).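 Also: signal reflects streptavidin binding to arrayed compounds as a control protein.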 To be noted: higher = more signal.
Assay [17] in a line: probe aInhba binding on compound microarray – biochemical, small-molecule microarray, 635/667 nm fluorescence, primary screen (AID 1148).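 Also: score merges 667nm spot fluorescence with signal-to-noise for antibody binding to printed compounds.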 To be noted: higher = more signal.
The target in assay [18] is Torsin-1A (Homo sapiens) (UniProt O14656). As to the kind of experiment: TOR1A wild-type binding on microarray – cell lysate, small-molecule microarray, lysate, 635/667 nm, primary screen (AID 1149). The following applies: COS7 hTOR1A-WT lysate, 635 nm fluorescence, higher = more signal.
Sequence of Torsin-1A (Homo sapiens) (O14656 whole entry, looked up): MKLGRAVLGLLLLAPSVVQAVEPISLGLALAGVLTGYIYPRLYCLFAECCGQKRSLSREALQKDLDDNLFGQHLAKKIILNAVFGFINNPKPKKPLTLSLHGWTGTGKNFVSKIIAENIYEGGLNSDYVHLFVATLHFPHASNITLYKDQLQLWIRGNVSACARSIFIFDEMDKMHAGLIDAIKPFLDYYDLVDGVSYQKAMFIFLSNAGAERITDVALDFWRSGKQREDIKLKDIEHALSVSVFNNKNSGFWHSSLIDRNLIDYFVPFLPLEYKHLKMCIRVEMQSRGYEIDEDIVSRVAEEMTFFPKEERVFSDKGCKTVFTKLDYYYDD
Assay [19] shares this target. Kind of assay: torsin A mutant lysate binding on microarrays – cell lysate, small-molecule microarray, COS7 lysate, 635/667 nm fluorescence, primary screen (AID 1150).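 Also: score pools 667 nm emission and signal to noise measuring lysate protein binding.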 The following applies: COS7 hTOR1A mutant lysate, 635 nm fluorescence, higher = more signal.
Assay [20] concerns Sonic hedgehog protein (Shh). As to the kind of experiment: Sonic hedgehog microarray binding compounds – biochemical, small-molecule microarray, 635/667 nm fluorescence, primary screen (AID 1151).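 Also: Shh protein binding to compounds spotted on small-molecule microarray slides; score combines spot fluorescence intensity with signal-to-noise across triplicate slides.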 The following applies: 635 nm fluorescence, higher = more signal.

Molecules are shown by their SMILES. Active and inactive are the calls of the source. Unless noted, no rule for the calls is given here.

Sequence of Focal adhesion kinase 1 (Homo sapiens) (Q05397 whole entry, looked up): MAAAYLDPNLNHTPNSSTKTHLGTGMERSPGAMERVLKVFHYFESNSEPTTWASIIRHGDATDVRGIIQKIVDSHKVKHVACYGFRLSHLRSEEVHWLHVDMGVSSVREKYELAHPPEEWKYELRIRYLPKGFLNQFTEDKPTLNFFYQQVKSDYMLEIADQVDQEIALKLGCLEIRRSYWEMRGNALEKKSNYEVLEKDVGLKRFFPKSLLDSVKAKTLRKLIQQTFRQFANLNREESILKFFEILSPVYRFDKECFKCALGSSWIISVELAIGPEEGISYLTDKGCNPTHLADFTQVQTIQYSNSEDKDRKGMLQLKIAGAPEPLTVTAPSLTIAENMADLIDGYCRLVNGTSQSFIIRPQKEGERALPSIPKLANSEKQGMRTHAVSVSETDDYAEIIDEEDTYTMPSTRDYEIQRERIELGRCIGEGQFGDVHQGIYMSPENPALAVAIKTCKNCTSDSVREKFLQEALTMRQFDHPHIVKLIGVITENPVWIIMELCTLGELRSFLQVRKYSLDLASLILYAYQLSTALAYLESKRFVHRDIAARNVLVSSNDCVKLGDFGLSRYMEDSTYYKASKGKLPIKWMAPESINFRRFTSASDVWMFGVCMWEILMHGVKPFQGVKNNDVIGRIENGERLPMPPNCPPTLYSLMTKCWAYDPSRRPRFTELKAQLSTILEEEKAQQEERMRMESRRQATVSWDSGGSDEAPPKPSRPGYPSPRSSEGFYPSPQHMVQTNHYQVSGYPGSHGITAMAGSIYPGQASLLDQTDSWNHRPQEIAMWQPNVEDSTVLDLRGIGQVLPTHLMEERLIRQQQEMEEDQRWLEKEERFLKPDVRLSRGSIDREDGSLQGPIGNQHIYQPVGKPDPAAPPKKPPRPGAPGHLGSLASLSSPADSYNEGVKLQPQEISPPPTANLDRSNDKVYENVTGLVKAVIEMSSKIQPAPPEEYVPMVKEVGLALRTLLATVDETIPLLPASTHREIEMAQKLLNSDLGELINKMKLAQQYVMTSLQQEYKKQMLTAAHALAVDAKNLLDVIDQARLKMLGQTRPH
Sequence of Fibroblast growth factor 2 (Homo sapiens) (P09038 whole entry, looked up): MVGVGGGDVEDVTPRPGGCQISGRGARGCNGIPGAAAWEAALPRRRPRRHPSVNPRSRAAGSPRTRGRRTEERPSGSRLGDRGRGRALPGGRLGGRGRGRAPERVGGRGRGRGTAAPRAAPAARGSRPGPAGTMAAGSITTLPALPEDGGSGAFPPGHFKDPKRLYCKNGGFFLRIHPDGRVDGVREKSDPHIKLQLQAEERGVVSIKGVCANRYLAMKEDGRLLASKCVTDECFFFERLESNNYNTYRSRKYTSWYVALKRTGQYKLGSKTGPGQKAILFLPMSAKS
Sequence of Streptavidin (Streptomyces avidinii) (P22629 whole entry, looked up): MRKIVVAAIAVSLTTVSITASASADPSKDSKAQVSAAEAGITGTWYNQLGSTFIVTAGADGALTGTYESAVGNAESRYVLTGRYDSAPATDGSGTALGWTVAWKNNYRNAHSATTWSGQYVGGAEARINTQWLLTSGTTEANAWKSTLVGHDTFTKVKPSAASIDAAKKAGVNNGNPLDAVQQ

With `CC[C@@H](c1ccccc1)n1c(=O)n2n(c1=O)[C@H]1[C@H](O)[C@@H]3O[C@@H]3C(=O)[C@H]1CC2`, the composite z-score is -0.276 in assay [1]; 0.0346 in assay [2]; 0.0786 in [3]; -0.0351 in [4]; 0.295 in [5]; 0.319 in assay [6]. Also, the composite z-score in assay [8] is 0.387; in assay [9], 0.13; in assay [11], -0.0319; in assay [16] it was 0.092; in assay [17] it was -0.0762; in assay [18] it was 0.0045. The composite z-score in assay [19] was -0.146; in [20] it was 0.678. The z-score in [7] was 0.276; in assay [10], -1.23 (inactive); in assay [12] it was -3.57 (inactive); in assay [13], 0.206 (inactive); in assay [14], -1.02 (inactive); in assay [15] it was 2.92 (inactive).

Turning to `COC(=O)CC=C[C@@H](C)[C@@H](C=NOC[C@H]1O[C@H](c2ccccc2)C=C[C@@H]1Oc1ccc(OC)cc1)OC`, the composite z-score was 0.162 in assay [1]; -0.499 in assay [2]; -0.103 in assay [3]; -0.313 in [4]; 0.22 in assay [5]; -0.435 in [6]. Moreover, the composite z-score in assay [8] was -0.0398; in [9] it was -0.0524; in [11], 0.0372; in assay [16], -0.682; in assay [17], -0.208; in [18] it was -0.52. For the same compound, the figures for the composite z-score in assay [19] and in assay [20] were -0.305 and 0.161, respectively. Further, the z-score in assay [7] was 0.0691; in [10], 0.4 (inactive); in [12], -0.193 (inactive); in assay [13] it was 0.257 (inactive); in assay [14], 1.34 (inactive); in assay [15], 0.611 (inactive).

Consider `COc1ccc(O[C@H]2C=C[C@@H](c3ccccc3)O[C@@H]2COC(=O)CCC(C)=NO[C@@H]2O[C@H](COC(C)=O)[C@@H](OC(C)=O)[C@H](OC(C)=O)[C@H]2OC(C)=O)cc1`, for which the composite z-score in assay [1] was 0.487; in [2] it was 0.795; in assay [3], -0.234; in [4], 0.708; in [5], 0.293; in assay [6] it was 0.641. Moreover, the composite z-score in assay [8] was 0.742; in assay [9], 0.262; in assay [11], 0.0276; in assay [16], 0.484; in assay [17] it was -0.106; in assay [18], 0.495. The composite z-score came to 0.21 in [19] and 0.918 in assay [20]. In addition, the z-score in [7] is -0.388; in assay [10], 1.16 (inactive); in assay [12], -0.178 (inactive); in assay [13], -0.333 (inactive); in [14] it was 2.85 (inactive); in assay [15] it was 0.847 (inactive).

With `CO[C@H]1COC(=O)[C@@H](C)COC(=O)[C@H](COCc2ccccc2)NC(=O)CC=C[C@H]1C`, the composite z-score was -1.43 in [1]; -1.02 in assay [2]; -0.0555 in [3]; -0.785 in assay [4]; 1.36 in assay [5]; 1.21 in [6]. Besides, the composite z-score was 1.09 in assay [8]; -0.841 in [9]; -0.171 in assay [11]; -0.807 in [16]; -0.203 in assay [17]; 0.436 in [18]. Moreover, the results for the composite z-score in [19] and in [20] were 0.491 and 1.88, respectively. The z-score in assay [7] is 0.844; in [10], -0.949 (inactive); in assay [12], 0.27 (inactive); in assay [13] it was -1.04 (inactive); in assay [14] it was -0.567 (inactive); in assay [15], -0.985 (inactive).

With `CCOC(=O)[C@H](Cc1ccccc1)NC(=O)CCC1CC(OC(=O)NCCc2ccc(F)cc2)CC2(CCCC(COC(=O)NCCCN3CCCC3=O)O2)O1` (stereo not given in full), the composite z-score in assay [1] amounted to 0.688; in assay [2], 0.902; in assay [3], 0.494; in [4], 0.552; in assay [5], 0.578; in assay [6], 0.37. Also, the composite z-score is 0.461 in assay [8]; 0.374 in assay [9]; 0.126 in assay [11]; 0.625 in [16]; -0.206 in assay [17]; 0.144 in assay [18]. Further, the figures for the composite z-score in [19] and in assay [20] were 0.321 and 0.733, respectively. The z-score in assay [7] was 0.837; in assay [10] it was -0.241 (inactive); in [12], -1.04 (inactive); in assay [13], -1.68 (inactive); in assay [14] it was -0.165 (inactive); in assay [15], 0.0137 (inactive).

As for `CCOC(=O)[C@H](CC(C)C)NC(=O)CCC1CC(OC(=O)NCCc2ccc(F)cc2)CC2(CCCC(COC(=O)NCC3CCCCC3)O2)O1` (stereo not given in full), the composite z-score is 0.183 in [1]; 0.579 in assay [2]; -0.124 in [3]; 0.623 in [4]; 0.51 in [5]; 0.631 in [6]. In addition, the composite z-score in assay [8] is 0.803; in assay [9], 0.676; in assay [11], 0.0548; in [16], 1.42; in [17], -0.148; in [18], -0.0001. The composite z-score came out at 0.915 in assay [19] and 0.648 in [20]. In addition, the z-score in assay [7] is -0.506; in [10], 0.997 (inactive); in assay [12] it was 0.791 (inactive); in [13], 0.239 (inactive); in assay [14], 0.381 (inactive); in assay [15] it was 0.868 (inactive).
